# In the library only some 1.8% were active in any assay of this set; here they are far more common.
# Pin1 inhibitor – inhibitors of human Pin1 | Q13526 | Pin1 FP peptide displacement, HiFluor488, 10 min | Potency, µM (top dose mostly 115 µM), inactives show at the highest dose activity, negative = inhibition, hits mostly inhibitors | 390,000 compounds, 0.009% hits; active = well fitted inhibition curve with a large enough effect in the polarisation, with a control signal flat, not every such curve was filed as active; inconclusive = small, poorly fitted or top-dose-only effect, or effect the other way, or a change in a side signal; inactive = no such curve, though single readings can be large or run the other way; the % refers to the polarisation; note: % is set by controls: 0 for no effect and ±100 for the full control effect
# Target sequence (Q13526 whole entry, looked up): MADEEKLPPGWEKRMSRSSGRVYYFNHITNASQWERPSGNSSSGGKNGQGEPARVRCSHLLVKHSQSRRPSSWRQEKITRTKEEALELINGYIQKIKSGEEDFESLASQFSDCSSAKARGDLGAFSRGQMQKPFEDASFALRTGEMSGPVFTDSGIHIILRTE
# GLP-1R agonist – activates the human GLP-1 receptor | HEK293 GLP-1R CRE-luciferase, luminescence, 4-6 h; cells express a hypersensitive GLP-1R form | Potency, µM (titrated, usually from 45.6 µM), for the others: at the top dose activation, most hits filed as activators | 380,000 compounds, 0.007% hits | AID 624172; note: % of control where 0% means no effect
# Target sequence (P43220 whole entry, looked up): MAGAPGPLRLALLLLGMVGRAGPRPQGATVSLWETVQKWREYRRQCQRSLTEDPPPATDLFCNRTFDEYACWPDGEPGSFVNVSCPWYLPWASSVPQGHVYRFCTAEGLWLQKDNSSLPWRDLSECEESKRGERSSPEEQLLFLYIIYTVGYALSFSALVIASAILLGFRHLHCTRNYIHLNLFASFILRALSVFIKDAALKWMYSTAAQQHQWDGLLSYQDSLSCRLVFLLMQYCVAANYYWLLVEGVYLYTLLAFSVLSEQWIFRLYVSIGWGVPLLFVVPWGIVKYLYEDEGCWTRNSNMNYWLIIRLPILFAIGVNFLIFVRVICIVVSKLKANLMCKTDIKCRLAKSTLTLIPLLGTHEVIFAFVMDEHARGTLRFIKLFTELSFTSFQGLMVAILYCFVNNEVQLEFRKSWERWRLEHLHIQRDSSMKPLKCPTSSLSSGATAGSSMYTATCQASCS
# Tb PFK block – blocks T. brucei phosphofructokinase; Potency, µM (titrated, usually from 57.5 µM), for inactives: top-dose activity, negative = inhibition, usual class: inhibitors; O15648; T. brucei PFK, ADP-Glo luminescence; 330,000 compounds, 0.17% hits;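 note: 0% = uninhibited 1x PFK enzyme wells and -100% = no-enzyme wells; nearly all actives have a fitted effect of over 60% in size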
#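 Activity is normalized to no-enzyme wells (full inhibition) and 1.25 nM enzyme wells (no inhibition). Reaction: 0.5 mM F6P, 0.1 mM ATP, 45 min RT, ADP-Glo luminescence; concentration-response curves fitted and classed by quality.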
# GLP1R inv ag – GLP-1 receptor (human) inverse agonism | P43220 | HEK293 GLP-1R CRE-luciferase, luminescence, 24 h; GLP-1R form is constitutively active | Potency, µM (titrated, usually from 38.3 µM), for inactives: at the top dose activity change, negative = inhibition, usual class: inhibitors | 410,000 compounds, 1.6% hits; note: % is set by controls: 0 for no effect and ±100 for the full control effect; nearly all actives have a fitted effect of over 55% in size
#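 Readout was luciferase luminescence, measured 12 min after detection reagent at room temperature. Beforehand, GLP-1R reporter HEK293 cells had sat 12 h, then received compounds for 24 hr at 37 deg C.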
# GLP1R cytotox – cytotoxicity in counter-screen for GLP-1R inverse agonists; HEK293 cAMP-luciferase reporter cells, luminescence, 24 h; Potency, µM (series often up to 38.3 µM), without a hit: top-dose activity change, negative = inhibition, usual class: inhibitors; 410,000 compounds, 0.13% hits;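 note: loss of luciferase light is scored as toxicity; % is set by controls: 0 for no effect and ±100 for the full control effect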
#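 1536-well qHTS counterscreen of the MLSMR; 200 cells/uL, 12 h pre-incubation, 23 nL cpd, 24 h at 37 deg C 5% CO2, luciferase detection reagent, 12 min RT, luminescence. Inhibition = undesired.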
# PGK inhibitor – T. brucei PGK inhibition; PGK/GAPDH coupled, Kinase-Glo luminescence, 60 min; 380,000 compounds, 0.043% hits; P07378; Potency, µM (series often up to 57.5 µM), inactives show at the top dose activity change, negative = inhibition, hits mostly inhibitors; note: % is set by controls: 0 for no effect and ±100 for the full control effect; nearly all actives have a fitted effect of over 60% in size
#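 Recombinant glycosomal PGK reaction used 1,3-bisphosphoglycerate generated in-well by GAPDH (100nM final) in 100mM TEA pH 7.6, 5mM MgCl2, 0.01% Tween-20. After 60 minutes at room temperature, ATP was read by Kinase-Glo Plus luminescence end-point.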
# Numbers without * were called inactive; i = inactive; ? = inconclusive; / = no result given. Unless noted, calls come from the whole dose curve; as a rule, active = well fitted curve in the direction sought with a large enough effect; inconclusive = small, poorly fitted or top-dose-only effect, or another doubt; inactive = no such curve, though single readings can be large; an effect the other way counts as inactive or inconclusive. Potency is the fitted concentration of half-maximal effect.
SMILES,Pin1 inhibitor,GLP-1R agonist,Tb PFK block,GLP1R inv ag,GLP1R cytotox,PGK inhibitor
O=S(=O)(Nc1cccc2ccccc12)c1ccc2ccccc2c1,2%,/,/,/,/,/
O=C(COC(=O)C12CC3CC(CC(Cl)(C3)C1)C2)NCc1ccco1,1%,/,/,/,/,/
CC(C)CCNC(=O)C1(C)CCN1Cc1ccc2ccccc2c1 (stereo not given),/,8%,/,10µM*,0%,/
CC(C)NC(=S)NC(=O)c1ccc(-c2ccccc2)cc1,?,-4%,5%,10µM*,?,-7%
CCc1ccc(NC(=O)C(CC)n2nnc(C(=O)OC)c2C(=O)OC)cc1 (stereo not given),-1%,/,/,-7%,15%,-9%
CCCN(CCC)S(=O)(=O)c1ccc(Cl)c([N+](=O)[O-])c1,-6%,-8%,-3%,?,13µM*,-4%
Cc1cc(C(N)=O)c2ccccc2n1,-9%,-2%,-3%,-8%,-10%,1%
COc1ccc(NC(=O)c2cnc(N3CCCCC3)c3ccccc23)cc1Cl,6%,/,/,?,-8%,-10%
C=C(C1=CCN(S(=O)(=O)C(C)(C)C)[C@@H]1CCO)c1ccccc1,1%,-1%,/,7.9µM*,2%,-10%
Cc1noc(C)c1COC(=O)c1ccccc1Sc1ccccc1C#N,0%,10%,1%,8.9µM*,-16%,-6%
CC(NC(=O)CN(c1ccc(Cl)cc1Cl)S(=O)(=O)c1ccccc1)c1ccccc1 (stereo not given),10%,/,/,8.9µM*,-5%,9%
CC(C)CNC(=S)N1CCN(C(c2ccccc2)c2ccccc2)CC1,-2%,3%,-4%,2.8µM*,-11%,20%
CCOc1ccc(C2c3[nH]c4ccccc4c3CCN2C(=O)CSCc2ccc(F)cc2)cc1 (stereo not given),2%,/,/,2.8µM*,-12%,2%
O=C(OCCN1C(=O)c2cccc3c(N4CCOCC4)ccc(c23)C1=O)c1ccc(Cl)cc1Cl,?,-9%,3%,1.3µM*,i,-3%
CCC1CCc2c(sc(NC(=O)C3c4ccccc4Oc4ccccc43)c2C(=O)OC)C1 (stereo not given),54%,/,/,?,42%,9%
CCn1nnnc1SCC(=O)N(C1CCCCC1)C1CCCCC1,-3%,6%,-4%,8.9µM*,-18%,4%
C/C(CC(=O)Nc1ccc(Cl)c(Cl)c1)=N\NC(N)=S,0%,-6%,-28%,11µM*,?,-5%
CN1CCc2c(sc3c2C(=O)NC(c2cn(Cc4ccccc4)c4ccccc24)N3)C1 (stereo not given),?,-3%,3%,4µM*,163%,i
COc1cc(-c2nn3c(C4CCCCC4)nnc3s2)cc(OC)c1OC,-3%,2%,4%,41%,17%,-6%
Cc1ccc(C)c(SC2=NS(=O)(=O)c3ccccc32)c1,-7%,/,/,/,/,/
CN(C)CCNc1nc2sc3c(c2c(=O)n1Cc1ccccc1)CCCCC3,-4%,11%,0%,1.1µM*,?,i
CC(C)(C)c1ccc(S(=O)(=O)c2cnc(SCC(=O)Nc3ccc4c(c3)OCCO4)[nH]c2=O)cc1,/,/,/,10%,11%,-14%
Cc1ccsc1CNc1ncnc2ccc(-c3ccc4c(c3)OCO4)cc12,25%,/,/,/,/,/
Cc1ccc(NC(=O)C2CCC(CNS(=O)(=O)c3csc(C(N)=O)c3)CC2)cc1Cl (stereo not given),34%,/,/,-1%,-2%,3%
COc1ccc(Cl)cc1NC(=O)c1cc(C)nc2c1c(C)nn2-c1ccccc1,-4%,/,/,14%,7%,-5%
SMILES,Pin1 inhibitor,GLP-1R agonist,Tb PFK block,GLP1R inv ag,GLP1R cytotox,PGK inhibitor
CCCCOc1ccc(C(=O)NCC(=O)N2CC(C)CC(C)C2)cc1 (stereo not given),2%,-1%,-5%,11µM*,-1%,-5%
O=C(NCCCN1CCOCC1)c1ccc(Sc2ccccc2Cl)c([N+](=O)[O-])c1,-1%,0%,5%,3.5µM*,-11%,2%
CCCCCn1ncc2c3sc(C)cc3n(C)c2c1=O,-1%,/,/,/,/,/
O=S(=O)(c1cccs1)N1CCN(CC(O)COc2cccc(Br)c2)CC1 (stereo not given),2%,5%,-7%,8.9µM*,-14%,-3%
COc1ccc2cc(C(=O)C3CCCN(Cc4cccc(C)n4)C3)ccc2c1 (stereo not given),2%,11%,-2%,4.5µM*,3.2µM*,25%
Cc1cccc(N2CCN(C(=O)Nc3ccc(F)cc3)CC2C)c1 (stereo not given),-11%,/,/,?,13%,i
NC(=O)C1CCN(c2ncnc(-c3ccc4c(c3)OCCCO4)n2)CC1,1%,/,/,/,/,/
CCOc1ccc(NC(=O)Cn2c(=O)n(CCCCC(=O)NCCc3ccc(Cl)cc3)c(=O)c3ccccc32)cc1,0%,-3%,/,15%,0%,-8%
CCc1ccn2cc(-c3cc(-c4ccccc4)no3)nc2c1,10%,-3%,-13%,-74%,-12%,-2%
CN(C)CCNC(=O)COc1ccc(C23CC4CC(CC(C4)C2)C3)cc1,2%,8%,1%,2.8µM*,?,12%
Cc1nc(SCc2ccc(Cl)cc2)c(C#N)c(C)c1Cl,6%,3%,/,1%,0%,-1%
CC(=O)O[C@H](C)OC(=O)[C@@H](C)c1ccc(-c2ccccc2)c(F)c1,/,-1%,/,/,/,/
Cc1ccc(N2C(=O)N(CC(=O)Nc3ccc(C)cc3Cl)C(=O)C2C)cc1 (stereo not given),-1%,-5%,0%,?,-13%,i
CC1COC(=O)C(NNc2ccc(Cl)c(Cl)c2)=N1 (stereo not given),-2%,-1%,-19%,2.2µM*,?,1%
CC1CCCCC12NC(=S)N(c1ccccc1)N2 (stereo not given),-3%,0%,-10%,2%,9%,-1%
Cc1ccc(N(Cc2cccs2)C(=O)c2ccco2)cc1,1%,/,/,-5%,9%,1%
Cc1ccc(-n2ncc3c(NCCCOC(C)C)ncnc32)c(C)c1,-2%,1%,5%,2.5µM*,13%,-1%
Cc1ccc(SC[C@H](C)CN2CC[C@H](C(C)(C)C)CCC2=O)cc1,-15%,10%,-5%,10µM*,1%,i
